Here are results for 14 compounds from PubChem BioAssay (NCATS).

The structures appear in SMILES notation. Records with an inconclusive call do not appear. Activity calls are given as the source filed them. Unless noted, the call rests on the fitted dose curve; in most records, active means well fitted inhibition curve with a large enough effect; inconclusive means small, poorly fitted or top-dose-only effect; inactive means flat fitted curve, though single readings scatter. Non-standard residues stand in square brackets, D forms with d. Residues, ends and D or L forms follow the SMILES beside them. *: point of attachment. Sta = CC(C)C[C@H](N)[C@@H](O)CC(=O)O; Isovaleryl = CC(C)CC(=O)*

A short description of experiment [1]: qHTS drug screen for cell cycle checkpoint inhibitors in PARPi-resistant BRCA-mutant ovarian cancer cell lines. (AID 1963452; calls by dose curve; further: potency means the concentration at half of the fitted maximal effect). Conditions: PEO1/OlaR viability, CellTiter-Glo luminescence, 96 h; for Z-AUC: stronger effect = lower value. Put shortly: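 PEO1, PEO4 and PEO1/OlaR ovarian cancer cells, 600 per well, exposed 96 h at 37C to a dilution series. Viability read by CellTiter-Glo luminescence, normalized to DMSO and empty wells; activity summarized as Z-AUC.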
On the technique in general: Quantitative high-throughput screening tests each substance at several concentrations.

Experiment [2] is described as follows: qHTS for identification of novel therapeutic agents for treatment of microphthalmiaassociated transcription factor (MiT) renal cell carcinoma (RCC) (AID 1963991; calls by dose curve; further: potency means the concentration at half of the fitted maximal effect). The settings on record: CellTiter-Glo, 48 h; for z-score: stronger effect = lower value. A digest of the protocol: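 Three TFE3-fusion RCC lines (UOK109, UOK124, UOK145), 500 cells/well in complete medium, were treated with MIPE 4.0 compounds for 48 hours at 37 C. Viability was by CellTiter-Glo luminescence, normalized to DMSO (100%) and empty wells (0%); curves fitted over 11 concentrations.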

Experiment [3] in a line: qHTS profiling for inhibitors of Plasmodium falciparum proliferation (AID 504749).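 Further: 0% = DMSO vehicle and full inhibition = artemisinin control; nearly all actives have a fitted effect of over 60% in size.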 Conditions: P. falciparum in erythrocytes, SYBR Green DNA, 72 h. A digest of the protocol: (§1)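 SYBR Green fluorescence (ex 485 nm, em 535 nm) reports parasite DNA after 72 h compound exposure of infected red cells at 0.3% parasitemia, 2.5% hematocrit; signal normalized to 0.29 uM artemisinin and vehicle wells.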

The test system of experiment [4] is 3D7. Described as above. The settings on record: P. falciparum in erythrocytes, SYBR Green DNA, 72 h; series mostly up to 28.7 µM. Put shortly:
as §1

Experiment [5] has as its system 7G8. The description is as above. Conditions: P. falciparum in erythrocytes, SYBR Green DNA, 72 h; series mostly up to 28.7 µM. Put shortly:
as §1

Experiment [6] deals with AA1029. Described as above. Conditions: P. falciparum in erythrocytes, SYBR Green DNA, 72 h; series mostly up to 28.7 µM. Put shortly: as §1
Experiment [7] concerns AS120. The description is as above. Conditions: P. falciparum in erythrocytes, SYBR Green DNA, 72 h; series mostly up to 28.7 µM. A digest of the protocol: as §1
In experiment [8] the test system is ATS189. Described as above. Conditions: P. falciparum in erythrocytes, SYBR Green DNA, 72 h; series mostly up to 28.7 µM. A digest of the protocol:
as §1

For experiment [9], the system named is ATS95. Described as above. Conditions: P. falciparum in erythrocytes, SYBR Green DNA, 72 h; series mostly up to 28.7 µM. A digest of the protocol:
as §1

The subject of experiment [10] is C2A. Described as above. The settings on record: P. falciparum in erythrocytes, SYBR Green DNA, 72 h; series mostly up to 28.7 µM. A digest of the protocol: as §1
In experiment [11] the test system is CP185. The description is as above. Conditions: P. falciparum in erythrocytes, SYBR Green DNA, 72 h; series mostly up to 28.7 µM. A digest of the protocol:
as §1

The test system of experiment [12] is CP191. The experiment is described as above. The settings on record: P. falciparum in erythrocytes, SYBR Green DNA, 72 h; series mostly up to 28.7 µM. Put shortly: as §1
Experiment [13] relates to CP192. The description is as above. The settings on record: P. falciparum in erythrocytes, SYBR Green DNA, 72 h; series mostly up to 28.7 µM. Put shortly: as §1
Experiment [14] relates to CP194. The description is as above. Conditions: P. falciparum in erythrocytes, SYBR Green DNA, 72 h; series mostly up to 28.7 µM. Put shortly:
as §1

The test system of experiment [15] is CP201. Described as above. Conditions: P. falciparum in erythrocytes, SYBR Green DNA, 72 h; series mostly up to 28.7 µM. A digest of the protocol: as §1
The mark [16] stands for this setting: measured here: PEO1 parental Z-AUC.
[17] abbreviates: TFE3-RCC UOK109 viability, measured here: UOK109 Z-AUC.
The mark [18] stands for this setting: TFE3-RCC viability, measured here: UOK124 Z-AUC.
[19] abbreviates: TFE3-RCC viability, measured here: UOK145 Z-AUC.

In the case of `C[C@@H](N)C1CCC(C(=O)Nc2ccncc2)CC1` (stereo not given in full), the Z-AUC was 0.275 (inactive) in experiment [1], 0.543 in experiment [1] (setting [16]) and 0.552 in experiment [1] (measured here: PEO4 Z-AUC). The figures for the z-score in experiment [2] (setting [17]), in experiment [2] (setting [18]) and in [2] (setting [19]) were 1.67, 0.534 and 0.866, respectively.
On to `Cc1cccc(CN2CCN(C(c3ccccc3)c3ccc(Cl)cc3)CC2)c1` (stereo not given), for which the values for the Z-AUC in experiment [1], in experiment [1] (setting [16]) and in experiment [1] (measured here: PEO4 Z-AUC) were -1.46 (inactive), -0.604 and -1, respectively.
The like results for `CC(=O)N1CCN(c2ccc(OC[C@H]3CO[C@](Cn4ccnc4)(c4ccc(Cl)cc4Cl)O3)cc2)CC1` were, in that order, 0.477 (inactive), 0.452 and 0.494.
For `Clc1ccc(C(Cn2ccnc2)OCc2c(Cl)cccc2Cl)c(Cl)c1` (stereo not given), the Z-AUC was 0.975 (inactive) in experiment [1], 0.252 in experiment [1] (setting [16]) and 0.49 in experiment [1] (measured here: PEO4 Z-AUC).
For the compound `O=C1NC(=O)C(c2ccccc2[N+](=O)[O-])=C1Nc1ccc(O)c(Cl)c1`, the Z-AUC in experiment [1] is 0.891 (inactive); in experiment [1] (setting [16]), 0.49; in [1] (measured here: PEO4 Z-AUC) it was 0.349.
The like results for `COCCCN1CCC(NC(=O)c2cc(Cl)c(N)c3c2OCC3)CC1` were, in that order, 1.78 (inactive), 1.56 and 1.58.
The corresponding values for `NC(=NCc1ccccc1)NC(=O)c1nc(Cl)c(N)nc1N` are -0.929 (inactive), -0.393 and -0.0693.
As for `CC(C)CC(=O)N[C@H](C(=O)N[C@H](C(=O)N[C@@H](CC(C)C)[C@@H](O)CC(=O)N[C@@H](C)C(=O)N[C@@H](CC(C)C)[C@@H](O)CC(=O)O)C(C)C)C(C)C` (Isovaleryl-VV[Sta]A[Sta]-OH), the Z-AUC in experiment [1] is 0.839 (inactive); in [1] (setting [16]), 0.464; in experiment [1] (measured here: PEO4 Z-AUC), 0.507. For the same compound, the values for the z-score in experiment [2] (setting [17]), in [2] (setting [18]) and in [2] (setting [19]) were 0.353, 0.618 and 0.758, respectively.
Turning to `c1cnc2cc3c(cc2n1)C1CNCC3C1`, the Z-AUC in experiment [1] is -0.725 (inactive); in [1] (setting [16]), -0.804; in experiment [1] (measured here: PEO4 Z-AUC) it was -0.403. Besides, the z-score is -0.0233 in [2] (setting [17]), 0.674 in experiment [2] (setting [18]) and 0.454 in experiment [2] (setting [19]).
In the case of `CCCCc1ccc2nc(NC(=O)OC)[nH]c2c1`, the Potency is 38.9 nM (active) in [1] and 16.6 nM (active) in [2] (TFE3-RCC UOK109 viability, active = Z-AUC below -0.8 in all three lines). For the same compound, the Z-AUC in [1] (setting [16]) is -1.68; in experiment [1] (measured here: PEO4 Z-AUC), -1.66. Further, the results for the z-score in experiment [2] (setting [17]), in [2] (setting [18]) and in experiment [2] (setting [19]) were -1.8, -3.11 and -1.73, respectively. For the same compound, the activity, negative = inhibition in experiment [3] (at 12.8 µM (top of the series), parasite line A) was 2.35% (inactive); in [3] (at 12.8 µM (top of the series), parasite line B), 6.2% (inactive). For the same compound, the Potency result in experiment [4], in [5], in experiment [6], in experiment [7], in experiment [8] and in experiment [9] was “inactive” throughout. Moreover, the Potency result in experiment [10], in experiment [11], in experiment [12], in [13], in experiment [14] and in [15] was “inactive” in each case.
For the compound `CC(=O)Nc1ccc(O)cc1`, the Z-AUC in experiment [1] was 0.911 (inactive); in experiment [1] (setting [16]), 0.308; in [1] (measured here: PEO4 Z-AUC), 0.415. Besides, the z-score in experiment [2] (setting [17]) was found to be 1.26; in experiment [2] (setting [18]), 0.904; in experiment [2] (setting [19]) it was 0.696.
`CCOC(=O)C1=C[C@@H](OC(CC)CC)[C@H](NC(C)=O)[C@@H](N)C1`: the Z-AUC in experiment [1] is 0.109 (inactive); in experiment [1] (setting [16]) it was 0.666; in experiment [1] (measured here: PEO4 Z-AUC), 0.833. Further, the z-score in experiment [2] (setting [17]) turned out to be 0.372; in experiment [2] (setting [18]), 0.178; in experiment [2] (setting [19]), 0.414.
As to `Cc1ccc(C(=O)c2cc(O)c(O)c([N+](=O)[O-])c2)cc1`, the Z-AUC is -0.393 (inactive) in experiment [1], -0.655 in experiment [1] (setting [16]) and -0.817 in [1] (measured here: PEO4 Z-AUC). For the same compound, the figures for the z-score in [2] (setting [17]), in [2] (setting [18]) and in experiment [2] (setting [19]) were 0.222, 0.88 and 0.533, respectively.
In the case of `Cc1ncc([N+](=O)[O-])n1CC(C)O` (stereo not given), the Z-AUC in [1] was 0.202 (inactive); in experiment [1] (setting [16]) it was 1.06; in [1] (measured here: PEO4 Z-AUC), 0.768. Besides, the results for the z-score in experiment [2] (setting [17]), in experiment [2] (setting [18]) and in experiment [2] (setting [19]) were 1.59, 0.687 and 1.68, respectively. The activity, negative = inhibition in experiment [3] (at 28.7 µM (top of the series), parasite line A) was 11.8% (inactive); in experiment [3] (at 28.7 µM (top of the series), parasite line B), 17% (inactive). Further, the Potency result in experiment [4], in experiment [5], in [6], in experiment [7], in experiment [8] and in experiment [9] was “inactive” in each case. The Potency entry in experiment [10], in [11], in experiment [12], in [13], in [14] and in [15] was “inactive” throughout.
